Experimental data from PubChem BioAssay (EPA / NIEHS).
Values joined by “and” are separate entries in the source; they are usually repeats but may differ in a detail not shown here. Equal entries are not always repeated. The source holds several records for some structures; these can differ, active in one and inactive in another. Active and inactive are the calls of the source. Rule for the calls: active = hit-call score of the fitted dose curve at least 0.9, where 1 is the maximum; inactive = score below 0.9.

Experiments:
Conditions in all cases: mRNA level, 48 h; actives raise or lower the signal
[1] = read-out: Fatty Acid-Binding Protein 1 (FABP1), FABP1 (gene 2168); assay: LTEA_HepaRG_FABP1: Life Technologies and Expression Analysis (LTEA) Assay for Fatty Acid-Binding Protein 1 (FABP1) using HepaRG (AID 2283494)
How it was run: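 HepaRG, 48 h post-plating switched to serum-free induction medium, then dosed 48 h (duplicate, 8 pts, ≤100 uM, 0.5% DMSO). RNA → Fluidigm TaqMan qRT-PCR, FABP1 normed to ACTB/GAPDH/POLR2A. Bidirectional curve fit vs DMSO.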

[2] = read-out: Cytochrome P450 4A22 (Homo sapiens) (UniProt Q5TCH4); assay: LTEA_HepaRG_CYP4A22: Life Technologies and Expression Analysis (LTEA) Assay for Cytochrome P450 4A22 (CYP4A22) using HepaRG (AID 2283495)
How it was run: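 Differentiated HepaRG cells in serum-free induction medium exposed 48 h in duplicate to eight half-log concentrations up to 100 uM in 0.5% DMSO. CYP4A22 mRNA quantified by TaqMan qRT-PCR, normalized to ACTB, GAPDH and POLR2A; bidirectional fit versus DMSO.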

[3] = read-out: Cytochrome P450 7A1 (Homo sapiens) (UniProt P22680); assay: LTEA_HepaRG_CYP7A1: Life Technologies and Expression Analysis (LTEA) Assay for Cytochrome P450 7A1 (CYP7A1) using HepaRG (AID 2283496)
How it was run: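 Gene expression endpoint in human HepaRG liver cells treated for 48 h with test chemicals (up to 100 uM, 0.5% DMSO). Values come from bidirectional concentration-response fitting versus DMSO.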

[4] = read-out: Glutathione S-Transferase (GSTA2), GSTA2 (gene 2939); assay: LTEA_HepaRG_GSTA2: Life Technologies and Expression Analysis (LTEA) Assay for Glutathione S-Transferase (GSTA2) using HepaRG (AID 2283497)
How it was run: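 HepaRG, 48 h dosing, 8-pt half-log CRC from 100 uM, 0.5% DMSO vehicle, n=2; RNA → Fluidigm TaqMan qRT-PCR; GSTA2 vs ACTB/GAPDH/POLR2A; gain/loss fit vs DMSO.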

[5] = read-out: Glutamate-cysteine ligase catalytic (GCLC), GCLC (gene 2729); assay: LTEA_HepaRG_GCLC: Life Technologies and Expression Analysis (LTEA) Assay for Glutamate-cysteine ligase catalytic (GCLC) using HepaRG (AID 2283498)
How it was run: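 Read-out is GCLC transcript level by Fluidigm-based TaqMan qRT-PCR, normalized to three housekeeping genes and fitted in both directions relative to 0.5% DMSO. Human HepaRG cells received chemicals for 48 h, up to 100 uM.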

[6] = read-out: growth arrest and DNA damage 45 (GADD45G), GADD45G (gene 10912); assay: LTEA_HepaRG_GADD45G: Life Technologies and Expression Analysis (LTEA) Assay for growth arrest and DNA damage 45 (GADD45G) using HepaRG (AID 2283499)
How it was run: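 Differentiated human HepaRG cells, 48 h post-plating, exposed 48 h in serum-free induction medium to 8 half-log concentrations (top 100 uM, 0.5% DMSO) in duplicate. GADD45G mRNA measured by Fluidigm TaqMan qRT-PCR, normalized to ACTB, GAPDH, POLR2A; bidirectional fit versus DMSO.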

[7] = read-out: Glutamate-cysteine ligase regulatory (GCLM), GCLM (gene 2730); assay: LTEA_HepaRG_GCLM: Life Technologies and Expression Analysis (LTEA) Assay for Glutamate-cysteine ligase regulatory (GCLM) using HepaRG (AID 2283500)
How it was run: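 Human liver HepaRG cultures receive test chemicals for 48 hours at up to 100 uM in 0.5% DMSO. GCLM expression is measured by qRT-PCR and analysed for increases or decreases against vehicle.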

[8] = read-out: Glutathione S-transferase M3 (GSTM3), GSTM3 (gene 2947); assay: LTEA_HepaRG_GSTM3: Life Technologies and Expression Analysis (LTEA) Assay for Glutathione S-transferase M3 (GSTM3) using HepaRG (AID 2283501)
How it was run: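 Differentiated human HepaRG cells were exposed in duplicate for 48 h in serum-free induction medium, 8 points from 100 uM top in half-log steps, 0.5% DMSO. GSTM3 mRNA was measured by TaqMan qRT-PCR, normalized to ACTB, GAPDH and POLR2A; bidirectional fit versus DMSO.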

[9] = read-out: Heat shock 70 kDa protein 1 (HSPA1A), gene 3303; assay: LTEA_HepaRG_HSPA1A: Life Technologies and Expression Analysis (LTEA) Assay for Heat shock 70 kDa protein 1 (HSPA1A) using HepaRG (AID 2283502)
How it was run: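 HSPA1A induction in human HepaRG liver cells is measured after 48 h of chemical treatment (100 uM maximum, 0.5% DMSO vehicle). Expression comes from qRT-PCR normalized to endogenous controls.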

[10] = read-out: 3-Hydroxy-3-Methylglutaryl-CoA Synthase 2 (HMGCS2), HMGCS2 (gene 3158); assay: LTEA_HepaRG_HMGCS2: Life Technologies and Expression Analysis (LTEA) Assay for 3-Hydroxy-3-Methylglutaryl-CoA Synthase 2 (HMGCS2) using HepaRG (AID 2283504)
How it was run: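 Human HepaRG cells in serum-free induction medium were exposed in duplicate for 48 h to 8-point half-log series from 100 uM top in 0.5% DMSO. HMGCS2 mRNA measured by TaqMan qRT-PCR, normalised to ACTB, GAPDH, POLR2A; bidirectional fit versus DMSO.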

[11] = read-out: HGF (gene 3082); assay: LTEA_HepaRG_HGF: Life Technologies and Expression Analysis (LTEA) Assay for Hepatocyte Growth Facto (HGF) using HepaRG (AID 2283505)
How it was run: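 Differentiated HepaRG cells in serum-free induction medium exposed 48 h in duplicate, 8 half-log concentrations from 100 uM in 0.5% DMSO. HGF mRNA by qRT-PCR, normalised to ACTB, GAPDH, POLR2A; bidirectional fitting.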

[12] = read-out: Insulin Like Growth Factor 1 (IGF1), IGF1 (gene 3479); assay: LTEA_HepaRG_IGF1: Life Technologies and Expression Analysis (LTEA) Assay for Insulin Like Growth Factor 1 (IGF1) using HepaRG (AID 2283506)
How it was run: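 Using human HepaRG liver cells, IGF1 transcript induction or suppression is measured 48 h after dosing across eight concentrations capped at 100 uM. Values derive from bidirectional concentration-response fitting with DMSO as baseline.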

[13] = read-out: Intercellular Adhesion Molecule 1 (ICAM1), ICAM1 (gene 3383); assay: LTEA_HepaRG_ICAM1: Life Technologies and Expression Analysis (LTEA) Assay for Intercellular Adhesion Molecule 1 (ICAM1) using HepaRG (AID 2283507)
How it was run: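 Differentiated human HepaRG cells in serum-free induction medium exposed 48 h in duplicate to 8 half-log concentrations (top 100 uM, 0.5% DMSO). ICAM1 mRNA quantified by TaqMan qRT-PCR, normalized to ACTB, GAPDH and POLR2A; bidirectional fitting versus DMSO.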

[14] = read-out: Insulin-like growth factor-binding protein 1 (IGFBP1), IGFBP1 (gene 3484); assay: LTEA_HepaRG_IGFBP1: Life Technologies and Expression Analysis (LTEA) Assay for Insulin-like growth factor-binding protein 1 (IGFBP1) using HepaRG (AID 2283508)
How it was run: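 HepaRG cells, plated 48 h then switched to serum-free induction medium, exposed in duplicate for 48 h to 8-point half-log series from 100 uM in 0.5% DMSO. mRNA measured by qRT-PCR, normalized to ACTB/GAPDH/POLR2A; bidirectional fit versus DMSO.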

[15] = read-out: Interleukin 6 (IL6), IL6 (gene 3569); assay: LTEA_HepaRG_IL6: Life Technologies and Expression Analysis (LTEA) Assay for Interleukin 6 (IL6) using HepaRG (AID 2283509)
How it was run: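 HepaRG, ~100,000 cells/well, 48 h pre-culture; serum-free induction medium; cmpd 8-pt half-log from 100 uM, 0.5% DMSO, duplicate, 48 h. Lysis in RLT, TaqMan qRT-PCR; gain or loss vs DMSO.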

[16] = read-out: Interleukin 6 Receptor (IL6R), IL6R (gene 3570); assay: LTEA_HepaRG_IL6R: Life Technologies and Expression Analysis (LTEA) Assay for Interleukin 6 Receptor (IL6R) using HepaRG (AID 2283510)
How it was run: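 Concentration-response in human liver HepaRG cells: eight concentrations from 100 uM downward by half-logs, 48 h exposure, 0.5% DMSO vehicle. IL6R mRNA change measured by qRT-PCR and fitted in both directions relative to vehicle.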

[17] = read-out: Potassium channel subfamily K member 1 (KCNK1), KCNK1 (gene 3775); assay: LTEA_HepaRG_KCNK1: Life Technologies and Expression Analysis (LTEA) Assay for Potassium channel subfamily K member 1 (KCNK1) using HepaRG (AID 2283511)
How it was run: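 Gain or loss of KCNK1 mRNA is the read-out, quantified by qRT-PCR against three housekeeping genes after 48 h chemical treatment of human HepaRG liver cells. Concentrations ran from 100 uM downward in half-log steps, vehicle 0.5% DMSO.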

[18] = read-out: Keratin 19 (KRT19), KRT19 (gene 3880); assay: LTEA_HepaRG_KRT19: Life Technologies and Expression Analysis (LTEA) Assay for Keratin 19 (KRT19) using HepaRG (AID 2283512)
How it was run: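 Differentiated HepaRG cells in serum-free induction medium, exposed 48 h in duplicate to 8 half-log concentrations up to 100 uM in 0.5% DMSO. KRT19 mRNA by qRT-PCR, normalized to ACTB, GAPDH, POLR2A; bidirectional fit vs DMSO.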

[19] = read-out: JUN Transcription Factor, JUN (gene 3725); assay: LTEA_HepaRG_JUN: Life Technologies and Expression Analysis (LTEA) Assay for JUN Transcription Factor using HepaRG (AID 2283513)
How it was run: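 Human HepaRG liver cells receive test chemicals in 0.5% DMSO for 48 h across an eight-point range topping at 100 uM. Expression changes in JUN are scored in both directions against the DMSO vehicle.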

Measured: AC50

O=C(O)c1nc(Cl)ccc1Cl
active: [1] 33.4 µM | [4] 50 µM
inactive: [1] | [2] | [3] | [4] | [5] | [6] | [7] | [8] | [9] | [10] | [11] | [12] | [13] | [14] | [15] | [16] | [17] | [18] | [19]

C=CCC1=C(C)C(OC(=O)C2C(C=C(C)C)C2(C)C)CC1=O (configuration not stated)
active: [1] 50 µM and 44.6 µM | [2] 84.3 µM and 94.1 µM and 90.4 µM | [3] 3.67 µM and 72.6 µM and 19.4 µM | [4] 84.3 µM | [10] 82.1 µM and 80.4 µM and 87.9 µM | [12] 79.6 µM and 72 µM and 50 µM | [15] 50 µM and 74.3 µM | [18] 50 µM and 88.1 µM and 40.4 µM
inactive: [4] | [5] | [6] | [7] | [8] | [9] | [11] | [13] | [14] | [15] | [16] | [17] | [19]
